Experimental data published in PubChem BioAssay (NCI).
This is part of a sample that, as a whole, favours compounds with a hit. Of some 83,000 tested, about 20% had one in any assay.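 In brief: 96-well plates, 48 h treatment, single concentration, percent growth endpoint.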 The source made the active and inactive calls.

Each compound was assayed on NCI-H522 lung (assay: NCI-60 one-dose screen, 48 h (100 = growth as untreated, 0 = no growth, -100 = all killed)). Conditions: 10 µM unless noted.
Protocol: Growth inhibition of the NCI-H522 human Non-Small Cell Lung tumor cell line is measured as a screen for anti-cancer activity. Cells are grown in 96 well plates and exposed to the test compound for 48 hours. Compounds are tested at a single concentration, which is 10^-5 M for most compounds. The reported endpoint is percent growth (GI% or GIPRCNT), where numbers from 0 - 100% represent growth inhibition, and numbers from -100% - 0 represent cell death. For example, a value of 40 represents 60% growth inhibition. A value of 0 means no net growth occurred over the course of the experiment. A value of -40 indicates 40% of cells at the beginning of the experiment died by the end of the experiment. A value of -100 means all cells are dead at the end of the experiment.
NCI-60 Human Tumor Cell Lines Screen was performed using the standard one-dose NCI protocol, which is described in more detail at https://dtp.cancer.gov/discovery_development/nci-60/default.htm.
Compounds with GIPRCNT values below 10 were considered active. Activity score was based on GIPRCNT using the following formula: […]
Score is 0 for GIPRCNT values of 100 or above, 50 for GIPRCNT values of 0, and 100 for GIPRCNT values of -100.

Row | SMILES | growth
1 | COc1ccc(C2C3=C(COC3=O)N(CCO)c3cc4c(cc32)OCCO4)cc1OC (stereo not given) | -13.9% (active)
2 | C=C(CN1CC=CCC1)[C@@H]1CC[C@]2(CO)CC[C@]3(C)[C@H](CC[C@@H]4[C@@]5(C)CC[C@H](O)C(C)(C)[C@@H]5CC[C@]43C)[C@@H]12 | 96% (inactive)
3 | CCN(CCO)CC(C)Nc1ccc([N+](=O)[O-])c2sc3ccccc3c(=O)c12 (stereo not given) | 15.3% (inactive)
4 | CCn1c2ccc(O)cc2c2c(C)c3c[n+](C(C)C)ccc3c(C)c21 | 19.9% (inactive)
5 | O=C(CCCCCCN1CC(=O)N2[C@@H](C3CCCCC3)c3[nH]c4ccccc4c3C[C@H]2C1=O)NO | 39.9% (inactive)
6 | CCOC(=O)n1cc(-c2nonc2-c2cn(C)c3ccccc23)c2ccccc21 | 18.4% (inactive)
7 | COc1ccc(C2=NN(C(=O)c3cc(OC)c(OC)c(OC)c3)C(c3ccc(N(C)C)cc3)C2)cc1 (stereo not given) | -32.4% (active)
8 | O=C(CBr)CN1C(=O)c2ccccc2C1=O | 101% (inactive)
9 | O=C(O)C1CN(c2cccc(Cl)c2)N(c2cccc(Cl)c2)C1=O (stereo not given) | 87.1% (inactive)
10 | O=C(c1ccc(Cl)cc1Cl)N1c2ccccc2Sc2ccccc21 | 63.7% (inactive)
11 | COc1cccc(/C=C/C(=O)c2cc3c(N)c(C(=O)Nc4cccc(Cl)c4C)sc3nc2C)c1 | -69.7% (active)
12 | CCN1CCN(CC(=O)Nc2nc3ccc(NCc4ccc(Br)cc4)cc3s2)CC1 | 99.5% (inactive)
13 | CCn1cc(C(=O)N/N=C/c2ccc(Br)cc2)c(=O)c2cc(F)c(N3CCNC(C)C3)c(F)c21 (stereo not given) | 78.5% (inactive)
14 | N#Cc1c(NC(=O)c2cccs2)[n+]([O-])c2ccc(Cl)cc2[n+]1[O-] | 93.7% (inactive)
15 | CN(C)c1ccc(/C=C2/C=C(c3ccccc3)OC2=O)cc1 | 55.7% (inactive)
16 | O=C(/C=C\c1ccco1)/C=C/c1ccco1 | 112% (inactive)
17 | C=C1C(=O)O[C@H]2[C@H]1CC/C(COC(=O)NCCCCCCCCNC(=O)OC/C1=C/CC[C@@]3(C)O[C@H]3[C@H]3OC(=O)C(=C)[C@@H]3CC1)=C\CC[C@@]1(C)O[C@@H]21 | -68.7% (active)
18 | C#CC#CC#CC#CC#CC#CC#CC#CC[C@H]1OC[C@H](COC(=O)O[C@@H](C(=O)O[C@H]2C[C@@]3(O)[C@@H](OC(=O)c4ccccc4)[C@@H]4[C@]5(OC(C)=O)CO[C@@H]5C[C@H](O)[C@@]4(C)C(=O)[C@H](OC(C)=O)C(=C2C)C3(C)C)[C@@H](NC(=O)c2ccccc2)c2ccccc2)O1 | 63.5% (inactive)
19 | CNC(=O)c1cc(Oc2ccc3nc(NC(=O)Nc4ccc(Cl)c(Cl)c4)sc3c2)ccn1 | 48.4% (inactive)
20 | C#CC#CC#CC#CC#CC#CC#CC#CCC1OCC(COC(=O)O[C@@H](C(=O)O[C@H]2C[C@@]3(O)[C@@H](OC(=O)c4ccccc4)[C@@H]4[C@]5(OC(C)=O)CO[C@@H]5C[C@H](O)[C@@]4(C)C(=O)[C@H](OC(C)=O)C(=C2C)C3(C)C)[C@@H](NC(=O)c2ccccc2)c2ccccc2)O1 (stereo not given in full) | 24.3% (inactive)

Row | SMILES | growth
21 | Cc1cc(N2CCN(C)CC2)nc(NCc2cc(Nc3ccnc4cc(Cl)ccc34)ccc2F)n1 | -8.53% (active)
22 | Cn1c(/C=C/[N+](=O)[O-])cc2ccccc21 | 70.5% (inactive)
23 | N=C(N)SCc1cccc2c(CSC(=N)N)cccc12 | 104% (inactive)
24 | COc1ccc(C2=Nc3c(N)ncnc3NC(c3cccc(Nc4ccnc5cc(C(F)(F)F)ccc45)c3)C2)cc1 (stereo not given) | 69.6% (inactive)
25 | COc1ccc(C(c2cc(OC)c(OC)c(OC)c2)N2CCCC2)cc1 (stereo not given) | 58.5% (inactive)
26 | CCN1C(=O)N(CC)C2C1NN=c1s/c(=C\c3ccccc3Br)c(=O)n12 (stereo not given) | 0.628% (active)
27 | C=CCOC(=O)C1=C(C)NC(=O)NC1c1c(Cl)n(C)c2ccccc12 (stereo not given) | 93.3% (inactive)
28 | COc1ccc(-c2cc(C(=O)N3N=C(c4ccc(N)cc4)CC3c3ccccc3)c3ccccc3n2)cc1 (stereo not given) | 23.7% (inactive)
29 | Cc1nc2sc(C(=O)Nc3cccc(Cl)c3)c(N)c2cc1C(O)c1ccccc1 (stereo not given) | 3.93% (active)
30 | CC(C)c1ccc(-n2c(=S)[nH]c3sc4c(c3c2=O)CCC(=O)C4)cc1 | 6.26% (active)
31 | c1ccc2cc(Cn3c[n+](Cc4ccc5ccccc5c4)c4ccccc43)ccc2c1 | -28.8% (active)
32 | N=C(N)c1ccc(-c2ccc(-c3ccc(Cl)cc3)o2)o1 | -2.55% (active)
33 | O=C(O)CCCc1cnc2c3sccc3nc(SCc3c(Cl)cccc3Cl)n12 | -12.5% (active)
34 | Cc1ccc2[nH]c(-c3ccc(S(C)(=O)=O)cc3)c(/C=N/N=C(N)N)c2c1 | -7.31% (active)
35 | CC1=NN(c2ccc(Cl)cc2)CC1(C)N=O (stereo not given) | 44.5% (inactive)
36 | O=C(/C=C/c1ccc(Br)cc1)c1ccc(-n2cc(CN3CCN(c4cc5c(cc4F)c(=O)c(C(=O)O)cn5C4CC4)CC3)nn2)cc1 | 78.3% (inactive)
37 | CCOC(=O)c1n[nH]n2c1nc(=O)c1cnn(C)c12 | 91% (inactive)
38 | CCOC(=O)C1CCN(c2ccc(N3C[C@@H](CNCc4ccc(C(=N)N)cc4)OC3=O)cc2)CC1 | 92.6% (inactive)
39 | CN(CCC#N)c1ccc(/C=C2\NC(=O)NC2=O)cc1 | 38.7% (inactive)
40 | CCCCNC1=C(OCC)C(=O)c2ccccc2C1=O | 98.4% (inactive)
